Laboratory results reported in the supplement of paper PMC10849652.
The full data set covers some 7,900 targets. This sample favours those with a hit. About 0.6% of all pairs of compound and target were hits.

Columns and labels:
Assay in all cases: log2 fold change, soluble protein after heating vs DMSO (PISA); higher = thermal stabilisation; K562 cells, 10 uM, 30 min; active = over 0.2 and 3.5 SD of the protein, either way, in both replicates (recomputed)
[1] = compound: CC[C@@H]1C(=O)N(C)c2cnc(Nc3ccc(C(=O)NC4CCN(C)CC4)cc3OC)nc2N1C1CCCC1
Summary of the method: (§1)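 K562 cells at 2×10^6 cells/mL were given 10 μM compound for 30 min. Aliquots then went through 3 min of heating across 48°C-58°C, were pooled, and were extracted in PBS with 0.5% NP-40 at 4°C, and the supernatant after 21,000xg for 90 min was quantified by TMTpro 16plex LC-MS/MS with channel sums equalised. Thermal stability relative to control samples, from duplicates, is given as log2 fold change.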

volasertib = compound: CC[C@@H]1C(=O)N(C)c2cnc(Nc3ccc(C(=O)N[C@H]4CC[C@H](N5CCN(CC6CC6)CC5)CC4)cc3OC)nc2N1C(C)C [volasertib]
Summary of the method: as §1

[2] = compound: CC[C@H](C)N1C=C(C2=C(C=C(C=C21)C3=CN=C(C=C3)N4CCNCC4)C(=O)NCC5=C(C=C(NC5=O)C)C)C
Summary of the method: as §1

epoxomicin = compound: CC[C@H](C)[C@@H](C(=O)N[C@@H]([C@@H](C)O)C(=O)N[C@@H](CC(C)C)C(=O)[C@]1(CO1)C)NC(=O)[C@H]([C@@H](C)CC)N(C)C(=O)C [epoxomicin]
Summary of the method: as §1

[3] = compound: CCn1c(C(=O)N(C2CC2)C2CC2)cc2c3c(ncn3C)c(Nc3cc(C)n(C)n3)nc21
Summary of the method: as §1

[4] = compound: CCn1cc(-c2ccnc3[nH]c(-c4cccc(CN(C)C)c4)cc23)c(-c2ccc(NC(=O)N(C)C)cc2)n1
Summary of the method: as §1

[5] = compound: CN(C)CC(=O)Nc1ccc2[nH]c(=O)c3ccccc3c2c1
Summary of the method: as §1

rosiglitazone = compound: CN(CCOC1=CC=C(C=C1)C[C@H]2C(=O)NC(=O)S2)C3=CC=CC=N3 (racemic) [rosiglitazone]
Summary of the method: as §1

[6] = compound: CN1C2=C(C3=C1C(=O)N(N=C3)CC4=CC(=CC=C4)N)SC(=C2)S(=O)C
Summary of the method: as §1

[7] = compound: CN1CCC(CNc2ccc3ncc(-c4cccc(OC(F)(F)F)c4)n3n2)CC1
Summary of the method: as §1

Measured: log2 fold change

XIAP (UniProt P98170)
inactive: [1] -0.135 | [2] 0.094 | epoxomicin 0 | [3] -0.029 | [4] 0 | [5] 0.071 | rosiglitazone 0.043 | [6] -0.101 | [7] -0.131
active: volasertib -0.457

VPS53 isoform 4 (UniProt Q5VIR6)
active: volasertib -0.358
inactive: [1] -0.095 | [2] 0.033 | epoxomicin 0.041 | [3] -0.094 | [4] 0.022 | [5] 0.007 | rosiglitazone 0.023 | [6] 0.016 | [7] -0.128

TMEM192 (UniProt Q8IY95)
active: [7] -0.408
inactive: [1] -0.139 | volasertib -0.061 | [2] -0.025 | epoxomicin -0.04 | [3] 0.074 | [4] 0.046 | [5] -0.024 | rosiglitazone 0.008 | [6] 0.025

TUT4 (UniProt Q5TAX3)
inactive: [1] -0.064 | volasertib -0.229 | [2] -0.15 | epoxomicin -0.219 | [3] -0.041 | [4] 0.046 | [5] 0.018 | rosiglitazone -0.012 | [7] -0.235
active: [6] 0.566

TRAPPC11 (UniProt Q7Z392)
Chain of UniProt Q7Z392 (Q7Z392 whole entry, looked up): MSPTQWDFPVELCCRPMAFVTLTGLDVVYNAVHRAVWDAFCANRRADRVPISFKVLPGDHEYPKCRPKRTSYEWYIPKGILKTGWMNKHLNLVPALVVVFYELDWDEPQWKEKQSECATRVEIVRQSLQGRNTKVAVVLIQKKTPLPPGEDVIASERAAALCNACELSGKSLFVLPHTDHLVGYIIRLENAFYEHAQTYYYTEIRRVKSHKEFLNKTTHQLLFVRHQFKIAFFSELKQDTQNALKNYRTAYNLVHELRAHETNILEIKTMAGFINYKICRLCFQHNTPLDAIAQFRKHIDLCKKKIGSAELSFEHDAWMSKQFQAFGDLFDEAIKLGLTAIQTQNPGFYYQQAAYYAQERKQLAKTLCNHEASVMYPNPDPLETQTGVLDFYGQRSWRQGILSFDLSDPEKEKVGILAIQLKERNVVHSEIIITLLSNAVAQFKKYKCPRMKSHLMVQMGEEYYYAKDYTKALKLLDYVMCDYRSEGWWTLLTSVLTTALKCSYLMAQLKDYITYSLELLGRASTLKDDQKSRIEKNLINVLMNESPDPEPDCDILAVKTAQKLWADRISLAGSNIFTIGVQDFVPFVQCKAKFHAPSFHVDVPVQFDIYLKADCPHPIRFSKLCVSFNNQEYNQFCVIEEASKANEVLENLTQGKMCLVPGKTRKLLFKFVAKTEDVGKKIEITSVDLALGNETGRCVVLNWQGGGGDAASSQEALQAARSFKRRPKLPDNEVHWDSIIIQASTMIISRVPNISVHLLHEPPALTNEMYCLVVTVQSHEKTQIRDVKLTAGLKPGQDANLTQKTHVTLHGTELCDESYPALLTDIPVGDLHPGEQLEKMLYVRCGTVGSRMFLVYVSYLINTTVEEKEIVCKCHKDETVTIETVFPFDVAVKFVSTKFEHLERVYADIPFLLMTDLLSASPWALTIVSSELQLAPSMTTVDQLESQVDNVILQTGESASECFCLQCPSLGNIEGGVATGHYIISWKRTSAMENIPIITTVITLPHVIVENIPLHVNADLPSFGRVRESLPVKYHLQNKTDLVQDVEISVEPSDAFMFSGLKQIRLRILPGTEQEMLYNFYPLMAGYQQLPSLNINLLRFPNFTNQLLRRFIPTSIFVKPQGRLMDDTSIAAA
active: volasertib -0.275
inactive: [1] -0.045 | [2] 0.015 | epoxomicin 0.016 | [3] -0.049 | [4] -0.032 | [5] 0.032 | rosiglitazone -0.027 | [6] 0.004 | [7] -0.127

TNNC2 (UniProt P02585)
inactive: [1] 0.042 | volasertib 0.07 | [2] -0.031 | epoxomicin -0.037 | [3] 0.016 | [4] 0.04 | [5] -0.006 | rosiglitazone 0.006 | [6] -0.053 | [7] -0.015

VTA1 (UniProt Q9NP79)
Chain of UniProt Q9NP79 (Q9NP79 whole entry, looked up): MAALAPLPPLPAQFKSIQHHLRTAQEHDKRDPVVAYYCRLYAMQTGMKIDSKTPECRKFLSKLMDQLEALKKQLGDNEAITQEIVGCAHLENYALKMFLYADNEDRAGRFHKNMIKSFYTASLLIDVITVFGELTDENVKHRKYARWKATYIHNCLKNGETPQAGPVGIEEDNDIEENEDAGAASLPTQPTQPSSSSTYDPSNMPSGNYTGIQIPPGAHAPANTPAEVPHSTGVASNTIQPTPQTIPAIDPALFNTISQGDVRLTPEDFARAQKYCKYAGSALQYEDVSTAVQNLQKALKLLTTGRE
inactive: [1] -0.172 | [2] 0.06 | epoxomicin 0.024 | [3] 0.026 | [4] -0.045 | [5] 0.048 | rosiglitazone 0.016 | [6] -0.041 | [7] -0.079
active: volasertib -0.291

TXNL1 (UniProt O43396)
Chain of UniProt O43396 (O43396 whole entry, looked up): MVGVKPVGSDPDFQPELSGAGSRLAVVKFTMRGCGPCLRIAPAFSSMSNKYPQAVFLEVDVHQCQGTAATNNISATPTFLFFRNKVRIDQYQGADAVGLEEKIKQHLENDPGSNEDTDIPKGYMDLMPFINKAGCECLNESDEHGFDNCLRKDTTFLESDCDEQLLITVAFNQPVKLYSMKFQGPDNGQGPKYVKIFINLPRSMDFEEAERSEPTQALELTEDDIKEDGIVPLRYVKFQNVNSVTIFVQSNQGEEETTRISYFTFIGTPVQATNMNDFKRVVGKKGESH
inactive: [1] -0.104 | volasertib -0.163 | [2] 0.044 | [3] -0.018 | [4] -0.031 | [5] 0.027 | rosiglitazone 0.01 | [6] -0.018 | [7] 0.011
active: epoxomicin 0.295

WDR7 (UniProt Q9Y4E6)
Chain of UniProt Q9Y4E6 (Q9Y4E6 whole entry, looked up): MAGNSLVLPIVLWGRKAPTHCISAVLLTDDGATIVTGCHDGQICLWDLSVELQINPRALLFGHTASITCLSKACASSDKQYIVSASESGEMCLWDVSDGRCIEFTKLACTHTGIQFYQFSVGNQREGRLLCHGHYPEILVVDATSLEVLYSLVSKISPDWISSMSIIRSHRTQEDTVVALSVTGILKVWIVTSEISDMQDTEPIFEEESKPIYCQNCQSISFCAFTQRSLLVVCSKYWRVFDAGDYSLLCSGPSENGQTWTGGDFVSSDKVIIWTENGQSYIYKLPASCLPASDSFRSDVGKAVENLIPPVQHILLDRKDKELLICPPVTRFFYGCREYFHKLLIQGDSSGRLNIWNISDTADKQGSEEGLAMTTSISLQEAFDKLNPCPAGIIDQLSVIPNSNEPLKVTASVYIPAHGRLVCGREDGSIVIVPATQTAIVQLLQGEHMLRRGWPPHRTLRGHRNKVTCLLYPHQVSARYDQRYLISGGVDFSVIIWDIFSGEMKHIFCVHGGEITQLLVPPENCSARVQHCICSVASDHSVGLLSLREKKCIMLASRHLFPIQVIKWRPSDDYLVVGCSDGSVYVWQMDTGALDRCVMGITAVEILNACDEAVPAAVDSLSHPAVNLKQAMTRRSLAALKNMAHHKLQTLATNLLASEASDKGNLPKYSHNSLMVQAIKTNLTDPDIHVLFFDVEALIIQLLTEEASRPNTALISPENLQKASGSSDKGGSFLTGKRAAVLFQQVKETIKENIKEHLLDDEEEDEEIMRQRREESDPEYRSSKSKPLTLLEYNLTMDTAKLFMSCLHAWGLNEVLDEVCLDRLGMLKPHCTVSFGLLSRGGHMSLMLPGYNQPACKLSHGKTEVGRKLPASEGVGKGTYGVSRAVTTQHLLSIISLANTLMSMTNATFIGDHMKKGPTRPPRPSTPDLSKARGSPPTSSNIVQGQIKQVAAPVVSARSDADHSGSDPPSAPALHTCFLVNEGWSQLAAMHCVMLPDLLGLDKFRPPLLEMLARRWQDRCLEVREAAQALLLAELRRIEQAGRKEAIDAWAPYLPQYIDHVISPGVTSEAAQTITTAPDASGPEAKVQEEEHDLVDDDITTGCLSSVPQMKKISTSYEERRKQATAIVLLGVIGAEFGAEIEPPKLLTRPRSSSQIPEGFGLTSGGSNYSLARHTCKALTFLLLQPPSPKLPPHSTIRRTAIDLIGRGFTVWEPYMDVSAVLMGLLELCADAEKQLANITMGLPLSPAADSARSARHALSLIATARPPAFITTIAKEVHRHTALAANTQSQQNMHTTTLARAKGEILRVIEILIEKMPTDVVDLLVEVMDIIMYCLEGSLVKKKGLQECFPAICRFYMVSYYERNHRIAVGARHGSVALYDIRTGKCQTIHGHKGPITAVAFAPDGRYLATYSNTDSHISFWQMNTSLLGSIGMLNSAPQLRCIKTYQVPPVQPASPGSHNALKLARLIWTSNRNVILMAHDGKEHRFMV
active: volasertib -0.415
inactive: [1] -0.09 | [2] 0.027 | epoxomicin -0.007 | [3] -0.085 | [4] -0.007 | [5] 0.279 | rosiglitazone 0.082 | [6] 0.034 | [7] -0.199

VPS35L (UniProt Q7Z3J2)
Chain of UniProt Q7Z3J2 (Q7Z3J2 whole entry, looked up): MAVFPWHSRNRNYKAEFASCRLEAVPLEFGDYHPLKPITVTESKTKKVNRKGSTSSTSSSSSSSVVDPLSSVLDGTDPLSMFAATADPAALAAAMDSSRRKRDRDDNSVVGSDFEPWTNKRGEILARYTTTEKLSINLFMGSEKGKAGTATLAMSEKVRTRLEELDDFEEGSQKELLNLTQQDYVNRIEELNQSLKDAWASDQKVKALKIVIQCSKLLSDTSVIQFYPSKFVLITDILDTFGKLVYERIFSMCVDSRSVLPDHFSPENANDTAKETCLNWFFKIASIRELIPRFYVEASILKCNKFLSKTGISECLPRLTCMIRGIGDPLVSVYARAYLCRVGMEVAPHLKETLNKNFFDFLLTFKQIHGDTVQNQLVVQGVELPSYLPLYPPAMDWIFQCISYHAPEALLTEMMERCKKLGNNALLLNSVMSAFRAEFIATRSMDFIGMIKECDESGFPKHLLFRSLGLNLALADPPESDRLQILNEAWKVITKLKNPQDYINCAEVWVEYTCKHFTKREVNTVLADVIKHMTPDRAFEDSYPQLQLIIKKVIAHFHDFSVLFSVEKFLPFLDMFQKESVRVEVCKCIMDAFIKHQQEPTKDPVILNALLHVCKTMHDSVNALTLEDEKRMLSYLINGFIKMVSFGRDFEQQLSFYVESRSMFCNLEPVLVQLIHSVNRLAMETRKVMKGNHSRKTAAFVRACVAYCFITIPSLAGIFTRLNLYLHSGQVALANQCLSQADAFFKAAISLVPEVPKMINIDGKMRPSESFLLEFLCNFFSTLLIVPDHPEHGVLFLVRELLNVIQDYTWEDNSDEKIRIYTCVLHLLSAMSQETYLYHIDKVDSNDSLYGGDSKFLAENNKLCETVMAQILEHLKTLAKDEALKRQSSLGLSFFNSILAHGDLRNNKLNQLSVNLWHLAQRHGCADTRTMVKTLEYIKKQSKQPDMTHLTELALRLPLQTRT
active: volasertib -0.365
inactive: [1] 0.021 | [2] -0.038 | epoxomicin 0.003 | [3] -0.014 | [4] 0.071 | [5] 0.005 | rosiglitazone 0.072 | [6] -0.076 | [7] -0.099

U2AF2 (UniProt P26368)
inactive: [1] -0.057 | [2] 0.039 | epoxomicin -0.024 | [3] 0.029 | [4] 0 | [5] 0.002 | rosiglitazone 0.003 | [6] 0
active: volasertib -0.231 | [7] -0.307

WRB (UniProt O00258)
Chain of UniProt O00258 (O00258 whole entry, looked up): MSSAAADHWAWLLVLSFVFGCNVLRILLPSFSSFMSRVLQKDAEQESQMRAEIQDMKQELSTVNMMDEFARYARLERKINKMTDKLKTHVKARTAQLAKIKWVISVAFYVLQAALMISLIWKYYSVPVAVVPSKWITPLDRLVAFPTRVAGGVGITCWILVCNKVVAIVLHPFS
inactive: [1] 0.011 | volasertib 0.057 | [2] -0.071 | epoxomicin -0.059 | [3] -0.021 | [4] -0.02 | [5] -0.024 | rosiglitazone -0.025 | [6] 0.029 | [7] -0.016

TRIM28 (UniProt Q13263)
inactive: [1] -0.097 | [2] 0.052 | epoxomicin 0.077 | [3] -0.004 | [4] 0 | [5] 0.047 | rosiglitazone 0.029 | [6] -0.033 | [7] -0.033
active: volasertib -0.222

TMEM161B (UniProt Q8NDZ6)
inactive: [1] -0.028 | volasertib -0.038 | [2] 0.062 | epoxomicin 0.058 | [3] 0.01 | [4] 0.02 | [5] 0.079 | rosiglitazone 0.028 | [6] -0.068 | [7] -0.186

UXT isoform 2 (UniProt Q9UBK9)
Chain of UniProt Q9UBK9 (Q9UBK9 whole entry, looked up): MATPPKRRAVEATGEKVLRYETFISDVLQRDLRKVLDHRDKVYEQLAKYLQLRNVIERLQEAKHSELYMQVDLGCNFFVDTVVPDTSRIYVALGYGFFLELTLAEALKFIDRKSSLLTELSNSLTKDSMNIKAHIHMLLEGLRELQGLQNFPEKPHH
inactive: [1] 0.082 | volasertib 0.128 | [2] 0.05 | epoxomicin -0.038 | [3] -0.294 | [4] -0.248 | [5] 0.015 | rosiglitazone 0.022 | [6] -0.052 | [7] -0.126

UBXN10 (UniProt Q96LJ8)
inactive: [1] -0.057 | volasertib -0.319 | [2] 0.156 | epoxomicin 0.127 | [3] 0.034 | [4] 0.014 | [5] -0.088 | rosiglitazone 0.009 | [6] 0.087 | [7] -0.103

TNFRSF10A (UniProt O00220)
Chain of UniProt O00220 (O00220 whole entry, looked up): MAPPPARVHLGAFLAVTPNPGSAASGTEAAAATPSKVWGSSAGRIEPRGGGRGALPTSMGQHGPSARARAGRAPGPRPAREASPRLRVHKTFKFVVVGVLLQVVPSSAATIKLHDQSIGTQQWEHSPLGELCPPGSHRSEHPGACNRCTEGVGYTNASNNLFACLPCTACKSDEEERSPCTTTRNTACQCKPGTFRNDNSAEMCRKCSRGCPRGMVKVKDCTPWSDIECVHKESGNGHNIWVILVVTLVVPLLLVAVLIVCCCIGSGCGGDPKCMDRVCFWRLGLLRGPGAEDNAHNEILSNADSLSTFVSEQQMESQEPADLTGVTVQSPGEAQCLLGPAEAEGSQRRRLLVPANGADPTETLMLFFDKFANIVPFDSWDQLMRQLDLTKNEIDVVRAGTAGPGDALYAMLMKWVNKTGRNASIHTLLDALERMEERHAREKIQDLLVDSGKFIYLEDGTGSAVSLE
inactive: [1] 0.046 | volasertib 0.001 | [2] -0.02 | epoxomicin -0.047 | [3] -0.037 | [4] -0.104 | [5] -0.123 | rosiglitazone -0.053 | [6] -0.02 | [7] -0.007

WDR47 (UniProt O94967)
inactive: [1] 0.011 | volasertib -0.112 | [2] -0.02 | epoxomicin -0.037 | [3] -0.047 | [4] -0.055 | [5] -0.012 | rosiglitazone -0.003 | [6] 0.029 | [7] 0.234

WDR61 (UniProt Q9GZS3)
active: [7] -0.247
inactive: [1] 0.067 | volasertib 0.102 | [2] 0.035 | epoxomicin -0.029 | [3] 0.011 | [4] 0.035 | [5] -0.011 | rosiglitazone 0.095 | [6] -0.066

WASHC3 (UniProt Q9Y3C0)
inactive: [1] -0.015 | volasertib -0.066 | [2] -0.058 | epoxomicin 0.067 | [3] -0.025 | [4] 0.007 | [5] -0.002 | rosiglitazone 0.026 | [6] -0.03
active: [7] -0.245

TSFM (UniProt P43897)
inactive: [1] -0.003 | volasertib -0.092 | [2] 0.046 | epoxomicin 0.212 | [3] -0.062 | [4] 0.074 | [5] 0.081 | rosiglitazone 0.069 | [6] -0.041 | [7] -0.056

USP34 (UniProt Q70CQ2)
active: volasertib -0.455
inactive: [1] -0.215 | [2] -0.023 | epoxomicin 0.02 | [3] -0.027 | [4] -0.043 | [5] 0.014 | rosiglitazone 0.065 | [6] 0.015 | [7] -0.201

WBP4 (UniProt O75554)
inactive: [1] -0.004 | volasertib -0.045 | [2] 0.003 | epoxomicin 0.069 | [3] 0.025 | [4] -0.089 | [5] -0.036 | rosiglitazone -0.038 | [6] -0.058 | [7] 0.218

TMEM9 (UniProt Q9P0T7)
inactive: [1] -0.112 | volasertib -0.07 | [2] -0.05 | [3] -0.018 | [4] 0.015 | [5] 0.004 | rosiglitazone -0.157 | [6] -0.015 | [7] -0.007
active: epoxomicin 0.296

VPS33B (UniProt Q9H267)
active: [2] 0.284
inactive: [1] -0.129 | volasertib -0.378 | epoxomicin 0.022 | [3] -0.065 | [4] -0.039 | [5] 0.048 | rosiglitazone 0.073 | [6] 0.091 | [7] -0.218

WDR37 isoform 2 (UniProt Q9Y2I8)
inactive: [1] 0.078 | volasertib -0.022 | [2] -0.005 | epoxomicin -0.049 | [3] 0.007 | [4] -0.049 | [5] -0.004 | rosiglitazone 0.078 | [6] 0.246 | [7] -0.005

UHRF1BP1 (UniProt Q6BDS2)
inactive: [1] 0.137 | volasertib 0.131 | [2] 0.036 | epoxomicin -0.067 | [3] -0.013 | [4] -0.105 | [5] 0.012 | rosiglitazone 0.019 | [6] -0.09
active: [7] 0.211

UBE2J1 (UniProt Q9Y385)
inactive: [1] -0.073 | volasertib -0.165 | [2] 0.07 | epoxomicin 0.248 | [3] -0.024 | [4] 0.014 | [5] 0.01 | rosiglitazone 0.003 | [6] -0.083 | [7] -0.006

UFD1 isoform 1 (UniProt Q92890)
inactive: [1] -0.009 | volasertib 0.021 | [2] 0.008 | epoxomicin 0.063 | [3] -0.021 | [4] 0.063 | [5] 0.003 | rosiglitazone 0.008 | [6] -0.045 | [7] -0.015

WDR4 (UniProt P57081)
inactive: [1] -0.031 | volasertib -0.072 | [2] 0.025 | epoxomicin 0.074 | [3] -0.03 | [4] -0.06 | [5] 0.022 | rosiglitazone 0.177 | [6] -0.08 | [7] -0.114
